Hits are enriched below; roughly 0.93% of the tested compounds scored in any of these assays.
CDC25B CDK2 inh – human CDC25B-CDK2/CyclinA binding inhibition; P30305+P24941; 0.72% of 94,000 active; AID 1259370; z-score (no concentration beside the values); HTRF CDC25B-CDK2/CyclinA binding, anti-His/anti-Flag; active compounds read high; in the data active means z-score above about 3.2
TAR Tat displ – HIV-1 TAR-Tat binding disruption | 0.6% of 100,000 active | z-score (concentration not given with the values) | HIV-1 TAR RNA, Tat peptide displacement FRET; active compounds read high; active means z-score of 3 or more in at least 2 runs
Numbers stand for hits; . = inactive; / = not tested or not shown; ! = not active in a repeat.

SMILES	CDC25B CDK2 inh	TAR Tat displ
CC1=NN(c2ccccc2)C(=O)/C1=C1/C(=O)N(c2ccccc2)N=C1C	.	/
COc1ccc(N)c([N+](=O)[O-])c1	.	/
Cc1nc2c(c(C)nn2C)c(C)c1CCC(=O)NCc1ccco1	.	.
Cc1ccc(-c2cc3c4c(C)n(Cc5ccc6c(c5)OCO6)c(C)c4c(C)nn3c2)o1	23	35
O=C(Nc1ccc2oc(-c3ccccc3)nc2c1)c1nc(-n2cnnc2)ccc1Br	/	.
Cc1cc(C)cc(N2CC(O)=C(c3nc4ccccc4[nH]3)C2=N)c1	.	.
Cn1c(CN2CCCC2)nc2cc(NS(C)(=O)=O)ccc21	.	.
O=c1[nH]n(-c2ccc(S(=O)(=O)N3CCN(C4CCCCC4)CC3)cc2)c(=O)c2ccccc12	.	.
Nc1c(C(=O)NCc2ccco2)sc2nc(-c3ccncc3)ccc12	12	.
O=C1CC(c2cccs2)Cc2nc(NCCSc3ccc(Cl)cc3)ncc21 (configuration not stated)	21	.
O=C(NCCCN1CCc2ccccc2C1)Nc1ccc(Br)cc1	9.2	.
CCN(CC)c1cc2c(cc1F)c(=O)c(S(=O)(=O)c1cc(C)ccc1C)cn2C	/	.
CN1CCN(C(=O)C2CC3CCCN3C23C(=O)N(C)c2ccccc23)CC1 (configuration not stated)	/	.
CCOc1ccc(N2CSC3=C(C#N)C(c4ccc(C)o4)CC(=O)N3C2)cc1 (configuration not stated)	3.39	.
CCOC(=O)CS(=O)(=O)c1nc2ccccc2nc1Cl	.	.
O=C(NNc1cc(C(F)(F)F)nc2ccccc12)Nc1ccccc1	.	/
CCCc1cc(=O)n2[nH]c(-c3ccco3)nc2n1	/	.
CCc1cc2c(cc3c(=O)n(CC(=O)NCc4ccc5c(c4)OCO5)nc(CC)n32)s1	.	.
CCOC(=O)c1nn(-c2ccc(Cl)cc2)c(=O)c2c(N)scc12	18	.
CN(C)S(=O)(=O)c1ccc(C(=O)Nc2sc3c(c2C(N)=O)CCCC3)cc1	.	.
O=C(Nc1nn2c(-c3ccco3)nnc2s1)c1cccc(F)c1	.	.
O=C1c2ccccc2C(=O)c2cc(NC(=O)C(Cl)(Cl)Cl)ccc21	16	/
CCN(CC)C(=O)C1=CC(c2cccs2)=NS(=O)(=O)N1C	.	.
Cc1ccc(Cl)c2c1NC(=O)C2(O)CC(=O)c1ccc(F)cc1 (configuration not stated)	.	.
O=c1c(NCCC2=CCCCC2)nccn1-c1ccc(F)c(Cl)c1	/	.
SMILES	CDC25B CDK2 inh	TAR Tat displ
CC1(C(=O)O)NCCc2c1[nH]c1ccccc21 (configuration not stated)	10.4	.
CCn1nc(-c2ccccc2Br)nc2c(=O)n(C)c(=O)nc1-2	11.5	.
Nc1cccnc1Nc1ccccc1	.	.
COC(=O)c1ccc(Nc2cc(N3CCOCC3)c3noc4c3c2C(=O)c2ccccc2-4)cc1	7.6	.
COc1ccc(-c2noc(-c3ccc(C)cc3Cl)n2)cc1	.	/
Cc1sc2ncn(CC(=O)N3CCCCC3C)c(=O)c2c1S(=O)(=O)N1CCN(C)CC1 (configuration not stated)	16.5	/
CCC(Sc1nc2ncccc2[nH]1)C(=O)N(CC)c1ccccc1 (configuration not stated)	/	.
Cc1cc(C)n(-c2nc3c(c(=O)n2CC(=O)NC(C)(C)C)CCCC3)n1	/	.
O=[N+]([O-])c1ccc(Oc2ccc(C3SCCS3)cc2)nc1	.	/
CC(=O)N(CC1OC(c2ccc(Br)cc2)=NN1C(C)=O)c1cccc2ccccc12 (configuration not stated)	/	.
COc1cc(CNC(=O)c2sc3nc(-c4ccncc4)ccc3c2N)cc(OC)c1	.	.
C=CCn1c(O)c(C2=Nc3ccccc3SC(c3ccccc3)C2)c(=O)[nH]c1=O (configuration not stated)	.	.
Cc1ccc(-c2cc3c4c(C)n(C)c(C)c4c(C)nn3c2)o1	16	36
CC1Sc2ccc(S(=O)(=O)CCC(=O)Nc3ccc(F)cc3)cc2NC1=O (configuration not stated)	/	.
O=C1C[C@@H](c2ccc(O)c(O)c2)Oc2c1ccc(O[C@@H]1O[C@H](CO)[C@@H](O)[C@H](O)[C@H]1O)c2O	/	17.2
Cc1oc(-c2ccc(F)cc2)cc1-c1nn2c(-c3ccoc3C)nnc2s1	.	18
CCn1c2ccccc2c2cc(CN3CCN(Cc4cccc([N+](=O)[O-])c4)CC3)ccc21	.	/
COc1ccc(/C=C/c2cc(O)cc(O[C@@H]3O[C@H](CO)[C@@H](O)[C@H](O)[C@H]3O)c2)cc1O	/	.
Brc1ccc(-c2nnc3n2N=C(c2ccccc2)CS3)cc1	.	/
O=C(COc1ccccc1Cl)Nc1cccc(OCc2cc(=O)n3c4c(sc3n2)CCCC4)c1	.	.
CN(CC1CCCO1)S(=O)(=O)c1ccc(C(=O)Nc2sc3c(c2C(N)=O)CCC3)cc1 (configuration not stated)	/	7.6
O=c1cc(CSc2nc3ccccc3s2)[nH]c2nc3ccccc3n12	.	.
COc1ccc(NC(=O)CCC2=NS(=O)(=O)c3ccccc3N2)cc1OC	/	.
COC(=O)c1ccc(N2CSC3=C(C#N)C(c4ccc(C)cc4)CC(=O)N3C2)cc1 (configuration not stated)	15.6	.
O=C1CN(Cc2ccccc2F)S(=O)(=O)c2ccccc2N1Cc1ccc(F)cc1	/	.
SMILES	CDC25B CDK2 inh	TAR Tat displ
O=c1cnnc(Nc2ccc3c(c2)OCCO3)[nH]1	.	.
O=C(NCc1ccc2c(c1)OCO2)c1nc(S(=O)(=O)Cc2ccc(F)cc2)ncc1Cl	.	.
O=S(=O)(Nc1ccc(Br)cc1)c1ccc(N2CCCCS2(=O)=O)cc1	/	.
C=CCOc1ccc(C2C3=C(CC(C)(C)CC3=O)NC3=C2C(=O)CC(C)(C)C3)cc1	.	.
O=c1cc(CSc2ccc(Cl)cc2)[nH]c2[nH]n(-c3ccccc3)c(=O)c12	.	4.6
CCCN[C@H]1CCc2nc(N)sc2C1	.	11!
O=C(CN1c2ccccc2NC2=C(C(=O)CCC2)C1c1ccco1)NC1CCCC1 (configuration not stated)	/	.
Cc1[nH]c(=O)[nH]c(=O)c1S(=O)(=O)Nc1ccc2oc(-c3ccncc3)nc2c1	/	6.21
Cc1cc(C)n(CC(=O)NC2CCCC2)c(=O)c1C#N	/	.
COc1ccc(-c2noc(-c3nnn(-c4ccc(C)c(C)c4)c3N)n2)cc1	/	4.7
N#CC1=C2SCN(C3CCCC3)CN2C(=O)CC1c1cccs1 (configuration not stated)	5.9	.
CC1CN2C(=O)Cc3c(S(=O)(=O)N(C)Cc4ccccc4)ccc(c32)S1 (configuration not stated)	/	.
CC1CC(C)CN(c2cc(NCCO)c3c4c(onc24)-c2ccccc2C3=O)C1 (configuration not stated)	.	.
Cc1nn(C(C)C(=O)NCc2ccccn2)c(=O)c2cc3sccc3n12 (configuration not stated)	.	.
COc1cc(C2Nc3cccc4cccc(c34)N2)ccc1OCc1ccccc1	.	.
Cc1ccc(N2C(=O)c3cccnc3C2Nc2cc(F)ccc2F)cc1 (configuration not stated)	.	.
CCOC(=O)Cc1cc(=O)n2[nH]c(-c3ccco3)nc2n1	13.2	.
CC1=C(C(=O)OCC2CCCO2)C(c2ccccc2F)C2=C(CC(C)(C)CC2=O)N1 (configuration not stated)	.	.
COc1ccc2nc(NC(=O)C3CCCN(c4ncnc5c4nc4n5CCCCC4)C3)sc2c1 (configuration not stated)	/	.
COc1ccc(C2CC(=O)N3CN(c4ccccc4OC)CSC3=C2C#N)cc1 (configuration not stated)	4.3	.
COc1ccc(Br)cc1C1CC(=O)N2CN(c3ccccc3F)CSC2=C1C#N (configuration not stated)	.	.
O=C(NCc1cccn1Cc1ccc(Cl)cc1)Nc1cc(F)ccc1F	/	.
Cc1ccc(Cl)c2c1NC(=O)C2(O)CC(=O)c1ccccc1 (configuration not stated)	17	.
